From PubChem BioAssay (EPA / NIEHS) come the findings set out here.

The source made the active and inactive calls. The calls were made as follows: active = hit-call score of the fitted dose curve at least 0.9, where 1 is the maximum; inactive = score below 0.9.

For this test, the target named is Estrogen receptor (Homo sapiens) (UniProt P03372). The test is described as follows: OT_ERa_GFPERaERE_0480: Odyssey Thera (OT) 8-hour HeLa Transcription Induction Assay for Estrogen Receptor (AID 2283381). The method, then: OT_ERa_GFPERaERE_0480 is a cell-based, single-readout assay that uses HeLa, a human cervix cell line, with measurements taken at 8 hours after chemical dosing in a 384-well plate.OT_ERa_GFPERaERE_0480 is one of one assay component(s) measured or calculated from the OT_ERa_GFPERaERE_0480 assay. It is designed to make measurements of fluorescent protein induction, a form of inducible reporter, as detected with optical microscopy: fluorescence microscopy signals by Microscopy technology.Data from the assay component OT_ERa_GFPERaERE_0480 was analyzed into 1 assay endpoint. This assay endpoint, OT_ERa_EREGFP_0480, was analyzed in the positive analysis fitting direction relative to DMSO as the negative control and baseline of activity. Using a type of inducible reporter, measures of receptor for gain-of-signal activity can be used to understand the reporter gene at the pathway-level as they relate to the gene ESR1. Furthermore, this assay endpoint can be referred to as a primary readout, because the performed assay has only produced 1 assay endpoint. To generalize the intended target to other relatable targets, this assay endpoint is annotated to the nuclear receptor intended target family, where the subfamily is steroidal.
Estrogen receptor (Homo sapiens), sequence (P03372 whole entry, looked up): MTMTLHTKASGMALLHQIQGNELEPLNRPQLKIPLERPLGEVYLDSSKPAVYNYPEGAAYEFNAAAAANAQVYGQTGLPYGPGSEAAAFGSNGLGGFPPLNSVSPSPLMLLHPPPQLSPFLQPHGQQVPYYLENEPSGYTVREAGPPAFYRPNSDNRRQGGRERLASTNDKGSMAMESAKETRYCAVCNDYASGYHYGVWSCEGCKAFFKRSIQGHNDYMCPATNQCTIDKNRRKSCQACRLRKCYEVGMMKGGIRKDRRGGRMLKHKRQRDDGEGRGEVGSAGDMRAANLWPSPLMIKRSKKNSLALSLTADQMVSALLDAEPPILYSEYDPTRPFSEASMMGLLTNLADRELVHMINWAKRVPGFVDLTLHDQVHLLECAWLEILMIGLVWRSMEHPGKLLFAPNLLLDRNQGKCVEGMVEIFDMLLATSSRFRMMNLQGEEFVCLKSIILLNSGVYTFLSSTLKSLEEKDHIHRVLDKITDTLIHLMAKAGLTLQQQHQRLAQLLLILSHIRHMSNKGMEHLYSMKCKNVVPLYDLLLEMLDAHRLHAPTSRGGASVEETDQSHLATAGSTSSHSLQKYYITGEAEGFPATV
All assay endpoints are quantified using high content image analysis algorithms.
Consider `Clc1ccccc1-c1nnc(-c2ccccc2Cl)nn1`, for which the molecule was classed as inactive. Consider `Cc1[nH]c(=O)n(C(C)(C)C)c(=O)c1Cl`, for which the molecule was called inactive. For the molecule `CCC(C)(NC(=O)c1cc(Cl)c(C)c(Cl)c1)C(=O)CCl` (stereo unspecified), the AC50 (in general, the concentration at which the activity in the assay is half-maximal) was 13.6 µM (active). On to `O=C(Nc1ccccc1)Nc1cnns1`, for which the result was inactive. `CNC(=O)/C=C(\C)OP(=O)(OC)OC`: the molecule was called inactive.

Consider `CNC(=O)CSP(=S)(OC)OC`, for which the molecule was called inactive. Same read-out and setting: under `O=C(NC(=O)c1c(F)cccc1F)Nc1ccc(OC(F)(F)C(F)OC(F)(F)F)c(Cl)c1` (stereo unspecified) stands “inactive”; under `N#Cc1c(Cl)c(Cl)c(Cl)c(C#N)c1Cl`, “inactive”; under `C[C@H]1[C@H](c2ccc(Cl)cc2)SC(=O)N1C(=O)NC1CCCCC1`, “inactive”. Regarding `CC(C)(C)C(O)/C(=C\c1ccc(Cl)cc1Cl)n1cncn1` (stereo unspecified), the AC50 is 86.7 µM (active).

In the case of `CCC(C)(C)C(=O)OC1=C(c2ccc(Cl)cc2Cl)C(=O)OC12CCCCC2`, the result was inactive. In the case of `COP(=O)(OC)OC=C(Cl)Cl`, the result was inactive. Regarding `CCC(C)Nc1c([N+](=O)[O-])cc(C(C)(C)C)cc1[N+](=O)[O-]` (stereo unspecified), the result was inactive. Still for that read-out and setting: next, `O=[N+]([O-])/N=C1\NCCN1Cc1ccc(Cl)nc1`: “inactive”; `CCN(CC)C(=O)SCc1ccc(Cl)cc1`: “inactive”. In the case of `CNC(=O)Oc1cccc(N=CN(C)C)c1`, the result was inactive. As to `CC(C)N(C(=O)COc1nnc(C(F)(F)F)s1)c1ccc(F)cc1`, the outcome was inactive. Turning to `COc1nn(CSP(=S)(OC)OC)c(=O)s1`, the outcome was inactive. As to `O=S1OCC2C(CO1)C1(Cl)C(Cl)=C(Cl)C2(Cl)C1(Cl)Cl` (stereo unspecified), the molecule was classed as inactive. Regarding `COP(=S)(OC)Oc1ccc(SC)c(C)c1`, the molecule was classed as inactive. For `CCOC1Oc2ccc(OS(C)(=O)=O)cc2C1(C)C` (stereo unspecified), the concentration at half-maximal activity (AC50) is 55.4 µM (active). In the case of `CCc1ccc(C(=O)NN(C(=O)c2cc(C)cc(C)c2)C(C)(C)C)cc1`, the call was inactive. For `CC(C)OC(=O)Nc1cccc(Cl)c1`, the molecule was classed as inactive. Turning to `CC[C@H](C)[C@H]1O[C@]2(C=C[C@@H]1C)C[C@@H]1C[C@@H](C/C=C(\C)[C@@H](O[C@H]3C[C@H](OC)[C@@H](O[C@H]4C[C@H](OC)[C@@H](O)[C@H](C)O4)[C@H](C)O3)[C@@H](C)/C=C/C=C3\CO[C@@H]4[C@H](O)C(C)=C[C@@H](C(=O)O1)[C@]34O)O2` (tested in a mixture with another compound), the result was inactive. Turning to `O=C1c2ccccc2C(=O)N1SC(Cl)(Cl)Cl`, the result was inactive.

As for `OCCOc1ccccc1`, the result was inactive. For `CC1(c2ccc(Oc3ccccc3)cc2)OC(=O)N(Nc2ccccc2)C1=O` (stereo unspecified), the call was inactive. In the case of `COP(=S)(OC)Oc1ccc([N+](=O)[O-])cc1`, the outcome was inactive. The same measure, in the same setting: under `C#CCN1C(=O)COc2cc(F)c(N3C(=O)C4=C(CCCC4)C3=O)cc21` stands “inactive”; under `CNC(=O)Oc1ccccc1OC(C)C`, “inactive”; under `CC1(C)C(C=C(Cl)Cl)C1C(=O)OC(C#N)c1ccc(F)c(Oc2ccccc2)c1` (stereo unspecified), “inactive”. In the case of `CN1CSC(=S)N(C)C1`, the result was inactive. For the molecule `CCCN(CCC)c1c([N+](=O)[O-])cc(C(F)(F)F)cc1[N+](=O)[O-]`, the molecule was called inactive.

Regarding `CCOCN(C(=O)CCl)c1c(C)cccc1CC`, the molecule was called inactive. `O=[N+]([O-])c1c(Cl)c(Cl)c(Cl)c(Cl)c1Cl`: the molecule was called inactive. Consider `N#CN`, for which the call was inactive.
